# Measured values as given in PMC5540273 (PLoS ONE, 2017).
# Read-outs that look alike come from different tables or passages of the source.
# Key:
# FYN = conditions: concentration: 1 μM, replicates: in singlicate; n = 1
# GAK = conditions: concentration: 1 μM, replicates: in singlicate; n = 1
# GCN2(Kin.Dom.2,S808G) = system: T1, GCN2(Kin.Dom.2,S808G); conditions: concentration: 1 μM, replicates: in singlicate; n = 1
# T1 construct: gene EIF2AK4
# GRK1 = conditions: concentration: 1 μM, replicates: in singlicate; n = 1
# GRK2 = system: T2, GRK2; conditions: concentration: 1 μM, replicates: in singlicate; n = 1
# T2 construct: gene ADRBK1
# GRK3 = system: T3, GRK3; conditions: concentration: 1 μM, replicates: in singlicate; n = 1
# T3 construct: gene ADRBK2
# GRK4 = conditions: concentration: 1 μM, replicates: in singlicate; n = 1
# GRK7 = conditions: concentration: 1 μM, replicates: in singlicate; n = 1
# GSK3A = conditions: concentration: 1 μM, replicates: in singlicate; n = 1
# GSK3B = conditions: n = 1
# HASPIN = system: T4, HASPIN; conditions: concentration: 1 μM, replicates: in singlicate; n = 1
# T4 construct: gene GSG2
# HCK = conditions: concentration: 1 μM, replicates: in singlicate; n = 1
# HIPK1 = conditions: concentration: 1 μM, replicates: in singlicate; n = 1
# HIPK2 = conditions: concentration: 1 μM, replicates: in singlicate; n = 1
# HIPK3 = conditions: concentration: 1 μM, replicates: in singlicate; n = 1
# HIPK4 = conditions: concentration: 1 μM, replicates: in singlicate; n = 1
# HPK1 = conditions: concentration: 1 μM, replicates: in singlicate; n = 1
# HUNK = conditions: concentration: 1 μM, replicates: in singlicate; n = 1
# ICK = conditions: concentration: 1 μM, replicates: in singlicate; n = 1
# IGF1R = conditions: concentration: 1 μM, replicates: in singlicate; n = 1
# [1] = concentration: 1 μM, replicates: in singlicate
# 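Also: KINOMEscan kinase panel screen.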
structure (smiles),measurement,setting,value
CC(C)c1nc(-c2ccc(F)c(NS(=O)(=O)c3c(F)cccc3F)c2)c(-c2ccnc(Nc3ccc(N4CCOCC4)nc3)n2)s1 [GSK1804250],%Inh,FYN,95.9%
same,%Inh,GAK,92.1%
same,%Inh,"GCN2(Kin.Dom.2,S808G)",100%
same,%Inh,GRK1,0%
same,%Inh,GRK2,6%
same,%Inh,GRK3,7%
same,%Inh,GRK4,9%
same,%Inh,GRK7,0%
same,%Inh,GSK3A,40%
same,%Inh,GSK3B; [1],23%
same,%Inh,HASPIN,18%
same,%Inh,HCK,98.4%
same,%Inh,HIPK1,17%
same,%Inh,HIPK2,0%
same,%Inh,HIPK3,30%
same,%Inh,HIPK4,72%
same,%Inh,HPK1,56%
same,%Inh,HUNK,7%
same,%Inh,ICK,0%
same,%Inh,IGF1R,8%
CN(c1ccc(F)c(NC(=O)c2cccc(OC(C)(C)C#N)c2Cl)c1)c1ccc2nc(NC(=O)C3CC3)sc2n1,%Inh,FYN,79%
same,%Inh,GAK,0%
same,%Inh,"GCN2(Kin.Dom.2,S808G)",0%
same,%Inh,GRK1,0%
same,%Inh,GRK2,0%
same,%Inh,GRK3,6%
same,%Inh,GRK4,4%
same,%Inh,GRK7,21%
same,%Inh,GSK3A,4%
same,%Inh,GSK3B; [1],0%
same,%Inh,HASPIN,27%
same,%Inh,HCK,90%
same,%Inh,HIPK1,0%
same,%Inh,HIPK2,0%
same,%Inh,HIPK3,0%
same,%Inh,HIPK4,0%
same,%Inh,HPK1,0%
same,%Inh,HUNK,1%
same,%Inh,ICK,0%
same,%Inh,IGF1R,0%
COc1cccc(C2=C(Nc3cccc(O)c3)C(=O)NC2=O)c1 [SB-390771],%Inh,FYN,0%
same,%Inh,GAK,0%
same,%Inh,"GCN2(Kin.Dom.2,S808G)",0%
same,%Inh,GRK1,4%
same,%Inh,GRK2,0%
same,%Inh,GRK3,31%
same,%Inh,GRK4,0%
same,%Inh,GRK7,100%
same,%Inh,GSK3A,0%
same,%Inh,GSK3B; 1 µM,13%
same,%Inh,HASPIN,4%
same,%Inh,HCK,0%
same,%Inh,HIPK1,0%
same,%Inh,HIPK2,0%
same,%Inh,HIPK3,29%
same,%Inh,HIPK4,0%
same,%Inh,HPK1,51%
same,%Inh,HUNK,0%
same,%Inh,ICK,3%
same,%Inh,IGF1R,19%
CSc1ccc(NC2=C(c3ccc(Cl)cc3)C(=O)NC2=O)cc1 [SB-317658],%Inh,FYN,4%
same,%Inh,GAK,12%
same,%Inh,"GCN2(Kin.Dom.2,S808G)",0%
same,%Inh,GRK1,2%
same,%Inh,GRK2,21%
same,%Inh,GRK3,12%
same,%Inh,GRK4,5%
same,%Inh,GRK7,26%
same,%Inh,GSK3A,37%
same,%Inh,GSK3B; 1 µM,0%
same,%Inh,HASPIN,0%
same,%Inh,HCK,32%
same,%Inh,HIPK1,2%
same,%Inh,HIPK2,3%
same,%Inh,HIPK3,7%
same,%Inh,HIPK4,6%
same,%Inh,HPK1,9%
same,%Inh,HUNK,4%
same,%Inh,ICK,19%
same,%Inh,IGF1R,3%
COC(=O)Nc1nc2cc(Oc3ccc(NC(=O)Nc4cccc(SC)c4)cc3)ccc2[nH]1.Cl [GW697999],%Inh,FYN,19%
same,%Inh,GAK,21%
same,%Inh,"GCN2(Kin.Dom.2,S808G)",9%
same,%Inh,GRK1,0%
same,%Inh,GRK2,0%
same,%Inh,GRK3,57%
same,%Inh,GRK4,0%
same,%Inh,GRK7,0%
same,%Inh,GSK3A,0%
same,%Inh,GSK3B; [1],0%
same,%Inh,HASPIN,0%
same,%Inh,HCK,12%
same,%Inh,HIPK1,5%
same,%Inh,HIPK2,0%
same,%Inh,HIPK3,1%
same,%Inh,HIPK4,36%
same,%Inh,HPK1,30%
same,%Inh,HUNK,28%
same,%Inh,ICK,0%
same,%Inh,IGF1R,5%
Cc1ccc(O)cc1Nc1ccnc2cc(-c3ccc(CN4CCCCC4)o3)ccc12 [GW557777],%Inh,FYN,99.7%
same,%Inh,GAK,99.6%
same,%Inh,"GCN2(Kin.Dom.2,S808G)",0%
same,%Inh,GRK1,0%
same,%Inh,GRK2,0%
same,%Inh,GRK3,0%
same,%Inh,GRK4,13%
same,%Inh,GRK7,0%
same,%Inh,GSK3A,0%
same,%Inh,GSK3B; [1],0%
same,%Inh,HASPIN,0%
same,%Inh,HCK,99.4%
same,%Inh,HIPK1,0%
same,%Inh,HIPK2,0%
same,%Inh,HIPK3,0%
same,%Inh,HIPK4,0%
same,%Inh,HPK1,37%
same,%Inh,HUNK,32%
same,%Inh,ICK,0%
same,%Inh,IGF1R,0%
Nc1ncc(-c2ccc3nccc(-c4ccncc4)c3c2)cc1S(=O)(=O)N1CCCCC1 [GSK1693850],%Inh,FYN,0%
same,%Inh,GAK,11%
same,%Inh,"GCN2(Kin.Dom.2,S808G)",4%
same,%Inh,GRK1,21%
same,%Inh,GRK2,0%
same,%Inh,GRK3,0%
same,%Inh,GRK4,8%
same,%Inh,GRK7,11%
same,%Inh,GSK3A,22%
same,%Inh,GSK3B; [1],13%
same,%Inh,HASPIN,80%
same,%Inh,HCK,0%
same,%Inh,HIPK1,42%
same,%Inh,HIPK2,0%
same,%Inh,HIPK3,20%
same,%Inh,HIPK4,57%
same,%Inh,HPK1,50%
same,%Inh,HUNK,82%
same,%Inh,ICK,16%
same,%Inh,IGF1R,10%
Nc1ncc(-c2cn[nH]c2)c2scc(-c3ccc4c(c3)CCN4C(=O)Cc3ccccc3)c12 [GSK2593067],%Inh,FYN,65%
same,%Inh,GAK,32%
same,%Inh,"GCN2(Kin.Dom.2,S808G)",97.8%
same,%Inh,GRK1,10%
same,%Inh,GRK2,0%
same,%Inh,GRK3,0%
same,%Inh,GRK4,0%
same,%Inh,GRK7,0%
same,%Inh,GSK3A,2%
same,%Inh,GSK3B; [1],11%
same,%Inh,HASPIN,0%
same,%Inh,HCK,92.6%
same,%Inh,HIPK1,0%
same,%Inh,HIPK2,1%
same,%Inh,HIPK3,4%
same,%Inh,HIPK4,0%
same,%Inh,HPK1,94%
same,%Inh,HUNK,0%
same,%Inh,ICK,0%
same,%Inh,IGF1R,4%
